# Shiga toxin inh: Shiga toxin inhibition; Vero cells, Shiga toxin protein synthesis inhibition reporter; inhibition, % at 38.7 µM; 9.2% of 290,000 active; in the data active = inhibition mostly above about 28%, no sharp cut-off; inactive = mostly below about 43%; note: 0% is about no effect
# Cycloheximide cs: counter-screen hit for Shiga toxin inhibitors, cycloheximide; cell reporter, cycloheximide protein synthesis inhibition counterscreen; max response, %; 12% of 300,000 active; in the data active = max response mostly above about 13%, no sharp cut-off; inactive = mostly below about 14%; note: read at 38.3 µM for the half of the compounds with a filed dose; 0% is about no effect
# SARS PLP yeast: blocks SARS-CoV papain-like protease in a yeast assay; S. cerevisiae expressing SARS-CoV PLpro, growth rescue; Potency, µM (top dose mostly 32.9 µM), inactives show at the top dose activity, positive = growth rescue, actives largely listed as activators; 0.19% of 330,000 active; AID 485353; note: potency is the fitted concentration of half-maximal effect; 0% is about no effect; nearly all actives have a fitted effect of over 55% in size
# NS1 function inh: influenza NS1 inhibition; 0.4% of 270,000 active; AID 2326; Potency, µM (titrated, usually from 46.1 µM), without a hit: at the top dose activity, positive = more growth; note: potency is the fitted concentration of half-maximal effect; actives are rising curves; nearly all actives have a fitted effect of over 50% in size
#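 Compounds were scored for reversing the slow growth caused by influenza A NS1 in S. cerevisiae, measured by optical density at 600 nm. Assay medium contained 2% galactose at pH 6.0; NS1-free yeast of the same strain were the positive control.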
# * = called active by the depositor; ? = inconclusive; nt = no result shown. Rows were chosen to be rich in hits. Some 12% of all compounds tested hit in one or more screens of this group. Unless noted, calls come from the whole dose curve.
SMILES,Shiga toxin inh,Cycloheximide cs,SARS PLP yeast,NS1 function inh
CCCNC(=O)Nc1nc(CC(=O)OCC)cs1,-11,-1,0%,1%
O=C(O)c1cncc(C#CCC2CCCCC2)c1,90*,77*,-4%,-70%
COc1ccc(NC(=O)c2cc(C)cc(C)c2)cc1S(=O)(=O)N1CCCCC1,nt,nt,-2%,nt
COc1cc(NC(=O)c2cccs2)c(OC)cc1NC(=O)CCC(=O)Nc1ccc2ncccc2c1,-4,-3,0%,11%
C/C(=N\NC(=O)c1ccncc1)c1cccs1,63*,48*,-1%,nt
O=C(Oc1ccc(/C=N/NC(=O)c2ccccc2O)cc1)c1ccccc1,25,16*,-4%,-4%
CC(C)C(=O)Nc1nnc(COc2ccc(Cl)cc2)s1,13,8,-1%,7%
O=C(CN1CCCC1)Nc1nnc(-c2cccs2)s1,89*,28*,1%,9%
O=S(=O)(c1cccc(-c2nc3ccccc3s2)c1)N1CCCC1,36,36*,-2%,9%
O=C(NCc1ccccc1)c1ccc2c(=O)n3c(nc2c1)CCCCC3,23,6,1%,-12%
Cn1cccc1/C=C1\C(=O)NC(=O)N(Cc2ccco2)C1=O,-13,11,2%,nt
O=C(NCCCN1CCOCC1)C(=O)N/N=C/c1c(Cl)cccc1Cl,8,-1,0%,-2%
NS(=O)(=O)c1ccc(NC(=O)CN2CCCc3ccccc32)cc1,27,1,-2%,0%
CC(Oc1ccc2c(-c3ccccc3)cc(=O)oc2c1)C(=O)NCCCn1ccnc1 (stereo not drawn),-7,-1,3%,-1%
Cc1cc(N/N=C/c2cccc(Cl)c2)nc(NCc2ccccc2)n1,31,23*,-31%,-17%
COC(=O)c1cc(C(=O)OC)n(Cc2ccc(C)cc2)c1C,57,8,0%,nt
COc1ccccc1NC(=O)COc1ccc(CO)cc1Cl,57*,32*,-14%,-54%
COC(=O)c1ccc(NC(=O)CNc2ccccc2)cc1,61*,36*,-3%,-36%
Cc1ccc(Cn2ccc(NC(=O)c3cc(-c4ccccc4)on3)n2)cc1,31,-2,4%,0%
COc1ccc(NC(=O)c2cccs2)c([N+](=O)[O-])c1,80*,37*,?,-13%
C=CCn1c(SCc2c(Cl)cccc2Cl)nnc1-c1cccnc1,-8,-2,-25%,-10%
CCn1c(SCC(=O)c2ccccc2)nnc1-c1ccoc1C,50*,21*,-4%,-6%
Cc1cc(C)c(C#N)c(Nc2ccc(F)cc2)n1,-9,-1,1%,7%
O=C1NCCN(Cc2ccoc2)C1CC(=O)N(Cc1ccccc1)CC1CCC1 (stereo not drawn),34,13*,0%,2%
CCN(CC)c1ccc(/C=N/NC(=O)c2cccc(S(=O)(=O)N3CCOCC3)c2)c(O)c1,-30,-3,8%,6%
SMILES,Shiga toxin inh,Cycloheximide cs,SARS PLP yeast,NS1 function inh
CCN1CCn2c3c(c4cc(C)ccc42)CCCC31 (stereo not drawn),40,25*,-2%,-2%
O=C(Cc1ccc(-c2ccccc2)cc1)Nc1ccccc1,21,22*,-4%,0%
N/C(=N\OC(=O)C(c1ccccc1)c1ccccc1)c1ccccn1,49*,22*,-10%,-9%
CC(C)C[C@@H](CSc1ccccc1)N1CCN(CCc2ccccc2)CCC1=O,30*,18*,-5%,-16%
Cc1cc(C)c2c(N)c(C(=O)Nc3ccc(F)cc3)sc2n1,92*,45*,1%,0%
COc1cccc(CN2CC(C(=O)N3CCCO3)CCC2=O)c1 (stereo not drawn),14,5,5%,10%
O=C(CCNC(=O)c1ccc(Br)cc1)Nc1ccc(S(=O)(=O)Nc2ncccn2)cc1,nt,nt,8%,nt
CNC(=S)Nc1cc2oc3ccccc3c2cc1OC,18,0,0%,-26%
O=C(Nc1ccon1)Nc1ccc(Cl)cc1Cl,42*,25*,-10%,-2%
CC(=O)Nc1ccc2nc(-c3ccco3)[nH]c2c1,87*,35*,-2%,nt
CC(C)[C@H](NC(=O)[C@@H]1CSC2c3ccccc3C(=O)N21)C(=O)NCc1ccncc1 (stereo partly drawn),-2,-2,-2%,2%
Nc1ccc(-c2ccc(N)c([N+](=O)[O-])c2)cc1[N+](=O)[O-],36,8,1%,nt
O=C1c2ccccc2C(O)(O)[C@@]1(O)[C@]1(O)C(=O)c2ccccc2C1(O)O,nt,nt,nt,-3%
O=C1CN(c2ccccc2)C(=O)N1,3,-3,1%,0%
CCCCC/C(=N\NC(=O)CCC(=O)NCc1ccccc1)c1ccccc1,-5,-3,0%,-2%
CCCNC(=S)N1CC2(C)CN(C(=O)C(=O)OCC)CC(C)(C1)C2=O,-8,-2,1%,4%
C=CCCN(C(C(=O)OC)C(C)C)S(=O)(=O)c1ccccc1Br (stereo not drawn),-5,-1,-3%,8%
COc1ccc2nc(NC(=O)c3c(C)noc3C)sc2c1,nt,nt,0%,nt
Cc1ccc(-n2nc(C)c3c2OC(N)=C(C#N)C3c2ccco2)cc1 (stereo not drawn),75*,22*,-1%,?
CN1CCc2ccc(NC(=O)c3ccc(C(F)(F)F)cc3)cc2C1,25*,14*,3%,-2%
COc1ccc(CNC(=O)CN2CCC(NC(=O)c3ccccc3C)CC2)cc1,-9,-3,1%,-3%
O=C(Cc1ccccc1[N+](=O)[O-])OCN1C(=O)c2ccccc2C1=O,30,18*,10%,13%
Nc1ncc(Br)cc1S(=O)(=O)NCCC(=O)NCCc1ccccc1,13,27*,-4%,7%
COc1ccc(C(=O)NCC(=O)OCc2ccc(Br)cc2)cc1,-7,-1,6%,-4%
COc1ccc(NC(=O)c2ccco2)cc1NC(=O)c1ccco1,0,-7,-4%,-14%
SMILES,Shiga toxin inh,Cycloheximide cs,SARS PLP yeast,NS1 function inh
O=C1c2ccccc2C(=O)N1CCCC(=O)N1CCc2ccccc21,-4,10,3%,4%
O=C(O)CCCC(=O)N1N=C(c2ccccc2)CC1c1ccc2c(c1)OCO2 (stereo not drawn),-5,2,2%,?
O=C1N[C@@H](Cc2cnc[nH]2)C(=O)N2CCC[C@@H]12,-15,-4,4%,4%
O=C(Nc1nc(-c2nc3ccccc3s2)cs1)C1CC1,85*,63*,-8%,-8%
COc1cc(C2=NC(CO)(CO)CO2)cc(OC)c1OC,2,-2,-1%,-1%
CCNC(=O)C12CCC(C)(C(=O)O1)C2(C)C (stereo not drawn),-8,-13,0%,4%
CCCCN(C(=S)Nc1cccc(C)c1C)c1c(N)n(CCC)c(=O)[nH]c1=O,-17,1,-8%,nt
CCc1ccc(NC2=NCC(=O)N2c2ccc3c(c2)OCCO3)cc1,2,-4,-9%,-3%
N/C(=N\OC(=O)Nc1ccccc1)c1ncc([N+](=O)[O-])s1,44,28*,-14%,-55%
Cc1ccc(COC(=O)c2ccc3c(c2)C(=O)N(CCCN2CCOCC2)C3=O)cc1,-12,-1,1%,6%
Cc1ccc(C)c(NC(=O)c2c(Cl)nc3ccccn23)c1,-4,-1,-1%,-2%
Cc1cc(C(=O)Nc2ccc(F)cc2F)on1,6,15*,-3%,-3%
CC(C)CC(C(=O)N1CCOCC1)N1Cc2ccccc2C1=O (stereo not drawn),-10,-2,0%,nt
CC1(C)SC(=S)N(/N=C/c2ccccc2O)C1N(O)C(=O)Nc1ccccc1 (stereo not drawn),52*,21*,3%,-4%
COCCN(CCOC)c1ncnc2c1cnn2-c1ccccc1,34*,15*,-3%,-5%
Cn1ccnc1SCC(=O)c1ccc(Cl)cc1,118*,37*,-11%,nt

# Source: PubChem BioAssay (National Center for Advancing Translational Sciences (NCATS))
